The list is not random: actives were taken first. Their share in the collection is about 2.8%.
SNCA expr inhib – Primary qHTS assay for inhibitors of alpha-synuclein gene (SNCA) expression | HEK-293 SNCA-luciferase knock-in, luminescence, 24 h | Potency, µM (top dose mostly 57.2 µM), actives largely listed as inhibitors | 140,000 tested, 0.17% active | AID 1671194, 2021; also: nearly all actives have a fitted effect of over 45% in size
IP6K1 inh – Primary qHTS assay for small molecule inhibitors of Inositol hexaphosphate kinase 1 (IP6K1); Inositol hexakisphosphate kinase 1 (Homo sapiens), Q92551; IP6K1 kinase, ADP-Glo luminescence, 2 h; active compounds read low; activity change, % (series mostly up to about 58 µM); 140,000 tested, 0.81% active; AID 1645851, 2021; in the data active = activity change below about -25%
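ADP-Glo luminescence measures ADP made by human IP6K1 during a 2 h RT reaction with ATP/IP6 (mix at 1.3 mM/130 uM); top library doses 57.5 and 19.1 uM final.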
KDM5B inh – Primary screen for KDM5B Histone Demethylases FDH-coupled qHTS; KDM5B demethylase, FDH-coupled NADH fluorescence (FDH is formaldehyde dehydrogenase); Lysine-specific demethylase 5B (Homo sapiens), Q9UGL1; Potency, µM (doses to about 57.7 µM), hits mostly inhibitors; 220,000 tested, 2.6% active; AID 1347165, 2019; also: nearly all actives have a fitted effect of over 70% in size
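Here, H3K4me3 peptide (12.5 µM in substrate mix) is demethylated by KDM5BΔAP, 200 nM final, after 10 min compound exposure. Formaldehyde product is coupled through FDH (0.25 U/mL in mix) to NADH fluorescence; 30-min ΔRFU feeds dose-response curves.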
SNCA viab count – GF-AFC viability counterscreen for inhibitors of alpha-synuclein gene (SNCA) expression | HEK-293-SNCA-luc viability, GF-AFC fluorescence, 24 h | Potency, µM (highest dose often 57.1 µM), actives largely listed as cytotoxic | 150,000 tested, 0.12% active; also: nearly all actives have a fitted effect of over 30% in size
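HEK-293-SNCA-luc cells (1500/well) plated 24 h, then exposed 24 h to a dilution series; GF-AFC added 30 min at 37C, fluorescence 405/540 nm; normalised to medium-only and DMSO wells, Hill fit.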
Numbers stand for hits; ! = not active in a repeat. Unless noted, calls follow the shape of the dose curve; as a rule, active = well fitted curve in the direction sought with a large enough effect; inconclusive = small, poorly fitted or top-dose-only effect, or another doubt; inactive = no such curve, though single readings can be large; an effect the other way counts as inactive or inconclusive.

C=C(C)C(=O)OC1CC2(C)OC(=CC2=O)C(=C)CC2OC(=O)C(=C)C12 (configuration not stated) was read as IP6K1 inh inactive and SNCA viab count 12µM.
COCCN1C(=O)c2ccccc2C(C(=O)Nc2ccc(C)cc2Cl)C12CCCC2 (configuration not stated) was read as SNCA expr inhib inconclusive, IP6K1 inh inactive, KDM5B inh 28.2µM and SNCA viab count inactive.
`CCCCNC(=O)CC1N=C2c3ccccc3N=C(SCC(=O)NCc3ccccc3Cl)N2C1=O` (configuration not stated) gave SNCA expr inhib inactive, IP6K1 inh inactive, KDM5B inh inactive and SNCA viab count inactive.
Screening CC(=O)N1CCN(c2cc(-c3noc([C@@H]4CCCN4Cc4ccc(CO)o4)n3)ccn2)CC1 returned SNCA expr inhib inactive, IP6K1 inh inactive, KDM5B inh 28.2µM and SNCA viab count inactive.
For COc1ccc(-c2cc(C(=O)NCc3c(C)cc(C)[nH]c3=O)c3c(c2)N(C)CCO3)cn1 the results were SNCA expr inhib inactive, IP6K1 inh inactive, KDM5B inh 35µM and SNCA viab count inactive.
`COc1ccccc1-c1nccc2c(=O)cc(-c3ccccn3)oc12` gave SNCA expr inhib inconclusive, IP6K1 inh inactive, KDM5B inh inconclusive and SNCA viab count inactive.
O=C(NCc1ccc(C(=O)N2CCCC2)cc1)C1CCCCC1 was read as KDM5B inh inactive.
`COc1ccc(NC(=O)c2cc3n(n2)CC(c2ccc4c(c2)OCO4)OC3)cc1` (configuration not stated) gave SNCA expr inhib inactive, IP6K1 inh inactive, KDM5B inh inconclusive and SNCA viab count inactive.
For CCOc1ccccc1CNC(=O)c1c(C)noc1-c1ccc2c(c1)OCO2 the results were SNCA expr inhib inactive, IP6K1 inh inactive, KDM5B inh 28.2µM and SNCA viab count inactive.
CC1Oc2ccc(NC(=O)c3ccccc3)cc2CN(Cc2ccc(Cl)cc2)C1=O (configuration not stated) was read as SNCA expr inhib inactive, IP6K1 inh inactive, KDM5B inh inconclusive and SNCA viab count inconclusive.
`CCOc1nccnc1NC1CCN(C(=O)c2cccn2C)CC1` gave SNCA expr inhib inactive, IP6K1 inh inactive, KDM5B inh 28µM and SNCA viab count inactive.
For CC(C)Cn1c(=O)c2ccccc2n2c(CCC(=O)Nc3ccc(F)cc3)nnc12 the results were SNCA expr inhib inactive, IP6K1 inh inactive, KDM5B inh inactive and SNCA viab count inactive.
For Cn1c(=O)c2c(ncn2Cc2cccc(OC(F)F)c2)n(C)c1=O the results were KDM5B inh inactive.
`COc1cc(-c2nc3ccc(C)cn3c2Nc2ccc(Cl)cc2)ccc1O` gave SNCA expr inhib inactive, IP6K1 inh inactive, KDM5B inh inconclusive and SNCA viab count inconclusive.
For O=C(NCc1nnc2ccc(-c3ccc(Cl)cc3)nn12)c1ccc(F)c(F)c1 the results were SNCA expr inhib inactive, IP6K1 inh inactive, KDM5B inh 31.6µM and SNCA viab count inactive.
For CCc1ccc(N2CC(c3noc(-c4ccccc4)n3)CC2=O)cc1 (configuration not stated) the results were SNCA expr inhib inactive, IP6K1 inh inactive, KDM5B inh inactive and SNCA viab count inactive.
For COc1cc(C)ccc1OCc1cccc(C(N)=O)c1 the results were KDM5B inh inactive.
`O=c1cc(-c2ccncc2)oc2c(-c3ccc(CO)cc3)nccc12` gave SNCA expr inhib inactive, IP6K1 inh inactive, KDM5B inh 35.5µM and SNCA viab count inactive.
`COCCNc1ncc(-c2ccc(F)cc2)c2c1OCC2` gave SNCA expr inhib inactive, IP6K1 inh inactive, KDM5B inh 32µM and SNCA viab count inactive.
For O=C(CN1C(=O)COc2ccc(C(=O)COc3ccccc3Cl)cc21)NCC1CCCO1 (configuration not stated) the results were SNCA expr inhib inactive, IP6K1 inh inactive, KDM5B inh inactive and SNCA viab count inactive.
For O=C(NCc1ccccc1)C1CCN(Cc2ccccc2-c2ccccc2F)CC1 the results were IP6K1 inh inactive.
For COc1cccc(Nc2ncc3c(n2)C(C)(C(=O)NCc2ccc4c(c2)OCO4)CC3)c1 (configuration not stated) the results were SNCA expr inhib inconclusive, IP6K1 inh inactive, KDM5B inh inconclusive and SNCA viab count inconclusive.
`O=C(Nc1cccc(C(F)(F)F)c1)c1nc2c(o1)CCN(Cc1cccc(F)c1)CC2` gave SNCA expr inhib inactive, IP6K1 inh inactive, KDM5B inh 28µM and SNCA viab count inactive.
Screening COCCCNc1ncnc2sc3c(c12)CCNC3 returned SNCA expr inhib inconclusive, IP6K1 inh inactive, KDM5B inh 25.1µM and SNCA viab count inactive.
`O=C(COc1ccccc1)N1CCC(N2CC3CC(C2)[C@H]2CCCC(=O)N2C3)CC1` (some centres not stated) gave SNCA expr inhib inactive, IP6K1 inh inactive, KDM5B inh 22.4µM and SNCA viab count inactive.
`C[C@@]1(C(=O)Nc2ccc(F)nc2)CCCN1c1nc(Nc2cc(C3CC3)[nH]n2)c2cccn2n1` gave SNCA expr inhib inactive, IP6K1 inh inactive and SNCA viab count 1.89µM!.
Screening CN(Cc1ccccc1)Cc1cc(C[C@H]2CNCC[C@H]2CC(=O)N2CCN(c3ccccn3)CC2)no1 returned SNCA expr inhib inconclusive, IP6K1 inh inactive, KDM5B inh 18µM and SNCA viab count inactive.
Screening COC(=O)c1cc2n(n1)CCCN(S(=O)(=O)c1ccc(-c3ccno3)o1)C2 returned SNCA expr inhib inactive, IP6K1 inh inactive, KDM5B inh inactive and SNCA viab count inactive.
For O=C(CC1CCCCC1)N1CC2CC(C1)[C@H]1CCCC(=O)N1C2 (some centres not stated) the results were SNCA expr inhib inactive, IP6K1 inh inactive, KDM5B inh inactive and SNCA viab count inactive.
`c1ccc(CCCc2noc(-c3ccc(NCc4ccccn4)nc3)n2)cc1` gave SNCA expr inhib inactive, IP6K1 inh inactive, KDM5B inh inconclusive and SNCA viab count inactive.
Cn1cnc2cc(-c3cccc(C(F)(F)F)c3)cc(C(=O)NCc3cccnc3)c21 was read as SNCA expr inhib inactive, IP6K1 inh inactive, KDM5B inh inconclusive and SNCA viab count inactive.
CC1(C)C(=O)Nc2ccc(S(=O)(=O)N3CCC(c4noc(-c5ccccn5)n4)C3)cc21 (configuration not stated) was read as SNCA expr inhib inactive, IP6K1 inh inactive, KDM5B inh inactive and SNCA viab count inactive.
Screening CCCS(=O)(=O)N[C@@H]1CN(c2ncccn2)C[C@H]1CN(C)C returned SNCA expr inhib inactive, IP6K1 inh inactive, KDM5B inh 28µM and SNCA viab count inactive.
For CNC(=O)c1cc(-c2ccccc2C)cc2c1OCCN2Cc1cccnc1 the results were SNCA expr inhib inactive, IP6K1 inh inactive, KDM5B inh inconclusive and SNCA viab count inactive.
O=C(O)COCC(=O)N[C@H]1CCN2C(=O)c3cc(-c4ccccc4F)ccc3NC(=O)[C@H]12 was read as SNCA expr inhib inactive, IP6K1 inh inactive, KDM5B inh inactive and SNCA viab count inactive.
